Values without a mark were called inactive. Calls of active or inactive are those of the source. The call rests on the fitted dose curve; in most records, active means well fitted curve in the direction sought with a large enough effect in the repeat runs; inconclusive means weak or mixed curves; inactive means flat fitted curve, though single readings scatter.
Assay: qHTS assay to test for compound auto fluorescence at 460 nm (blue) in HepG2 cell free culture (AID 720685)
Conditions: Cell-free culture medium, blue autofluorescence 405/460 nm; series mostly up to 91.3 µM
Description: U.S. Tox21 Program National Center for Advancing Translational Sciences [NCATS] NIH Chemical Genomics Center [NCGC] U.S. Environmental Protection Agency [EPA] National Institutes of Environmental Health Sciences [NIEHS] National Toxicology Program [NTP] U.S. Food and Drug Administration [FDA] Tox21 Assay Overview: Compound auto fluorescence often interferes with screening of the compound library against various biological targets and signaling pathways. Some of these compounds may have fluorophoric properties. Such properties may interfere with the assay outputs resulting in false positives and/or negatives. To decrease such complications and ensure the compound activities are relevant in terms of biological response, the Tox21 10K compound library was screened for auto fluorescence. From the fluorophores used as reporter signals in our screening assays, the auto fluorescence equivalencies of compounds against three fluorophores have been evaluated: Triamterene, Fluorescein and Rose Bengal sodium for blue, green and red fluorescence, respectively. The fluorescence intensities were measured using Excitation/Emission wavelengths at 405/460nm, 485/535nm and 540/590nm for blue, green and red labels, respectively. This assay includes the blue fluorescence data.
Tox21 Assay Protocol Summary: 5 uL of culture medium (MEM containing 10% FBS) per well was dispensed into black wall/clear bottom 1536-well plates using a Multidrop Combi Dispenser (ThermoFisher Scientific, Waltham, MA). After 23 nL compound or DMSO vehicle was transferred into assay plate by a pintool work station (Kalypsys, San Diego, CA), fluorescence intensities in the assay plates were measured by an Envision (PerkinElmer, Shelton, CT) plate reader using three labels for measuring blue, green and red fluorescence at […] 460, 535 and 590nm respectively.
For `CCC/C=C/CO`, the outcome was “inactive”. For `CCN(CC)CCOc1ccc(Cc2ccccc2)cc1`, the outcome was “inactive”. In the case of `O=C(C(Cl)Cl)N1CCOC12CCCCC2`, the outcome is reported as “inactive”. For `NNS(=O)(=O)c1ccc(Oc2ccc(S(=O)(=O)NN)cc2)cc1`, the outcome was “inactive”. With `CN1CCN(C2=Nc3cc(F)ccc3Cc3ccccc32)CC1` the outcome was “inactive”. In the case of `Cc1ccc(C)c(N)c1`, the outcome is reported as “inactive”. For `NC1=NCC2c3ccccc3Cc3ccccc3N12` (stereo not given), the outcome was “inactive”. In the case of `Cc1nnc(SCC2=C(C(=O)O)N3C(=O)[C@@H](NC(=O)Cn4cnnn4)[C@H]3SC2)s1`, the outcome is reported as “inactive”. In the case of `O=C1C=CC(=O)O1`, the outcome is reported as “inactive”. In the case of `CCN(O)CC`, the outcome is reported as “inactive”. In the case of `COc1ccc2nc(NC(=O)Nc3ccccc3)sc2c1`, the outcome is reported as “inactive”. For `CC(=O)N(CC(O)CN(C(C)=O)c1c(I)c(C(=O)NCC(O)CO)c(I)c(C(=O)NCC(O)CO)c1I)c1c(I)c(C(=O)NCC(O)CO)c(I)c(C(=O)NCC(O)CO)c1I` (stereo not given), the fluorescence, % of fluorescent control was -0.0088% [at 18.6 µM]. For `COc1cc(Cl)ccc1Cl`, the outcome was “inactive”. In the case of `Cc1ccc([N+](=O)[O-])cc1Cl`, the outcome is reported as “inactive”. For `O=C(O[C@@H](C(=O)O)[C@@H](OC(=O)c1ccccc1)C(=O)O)c1ccccc1`, the outcome was “inactive”. For `CN(CCCN1c2ccccc2CCc2ccccc21)CC(=O)c1ccc(Cl)cc1`, the outcome was “inactive”. In the case of `CCNCCO`, the outcome is reported as “inactive”. For `CCOc1ccc2nc(N)sc2c1`, the outcome was “inactive”. For `C[C@@H](N)C(=O)O`, the outcome was “inactive”. For `OCCN1CCN(CCO)CC1`, the outcome was “inactive”. For `CC1=C(CC(=O)O)c2cc(F)ccc2/C1=C\c1ccc(S(C)(=O)=O)cc1`, the outcome was “inactive”. In the case of `Cc1c(-c2ccccc2)oc2c(C(=O)OCCN3CCCCC3)cccc2c1=O`, the fluorescence, % of fluorescent control is reported as -0.115% [at 18.6 µM]. With `CCCCNc1cc(C(=O)O)cc(S(N)(=O)=O)c1Oc1ccccc1` the fluorescence, % of fluorescent control was -0.0399% [at 18.6 µM]. With `CC(C)CCCCCCc1ccc(OCCOCCO)cc1` the outcome was “inactive”. With `CCCCCCCCCCCCCCCCOP(=O)([O-])OCC[N+](C)(C)C` the outcome was “inactive”. For `O=C1CCN(c2ccccc2)N1`, the outcome was “inactive”. For `Oc1ccccc1C=NCc1ccccc1`, the outcome was “inactive”. In the case of `CC(C)O`, the outcome is reported as “inactive”. In the case of `C=CC(C)(O)CC/C=C(\C)CCC=C(C)C` (stereo not given), the outcome is reported as “inactive”. In the case of `CCCCCCOc1ccc(N)cc1`, the outcome is reported as “inactive”. With `CCOC(=O)C(Br)c1ccccc1` (stereo not given) the outcome was “inactive”. With `CC(=O)Oc1cc(C(C)C)c(OCCN(C)C)cc1C` the fluorescence, % of fluorescent control was -0.0726% [at 18.6 µM]. In the case of `CC1(O)CSC(C)(O)CS1` (stereo not given), the outcome is reported as “inactive”. With `CCCCCOc1ccc(C2SC(=O)NC2=O)cc1OCC` (stereo not given) the outcome was “inactive”. For `c1ccc(CN(CC2=NCCN2)c2ccccc2)cc1`, the outcome was “inactive”. In the case of `CC(C)c1ccccc1`, the outcome is reported as “inactive”. In the case of `CCCc1c2oc(C(=O)O)cc(=O)c2cc2c(=O)cc(C(=O)O)n(CC)c12`, the outcome is reported as “inactive”. For `O=C1N(c2ccccc2)c2ccccc2C1(Cc1ccncc1)Cc1ccncc1`, the outcome was “inactive”. With `Nc1ccc2ccccc2c1S(=O)(=O)O` the outcome was “inactive”. With `NC(=O)Cc1cccc(C(=O)c2ccccc2)c1N` the outcome was “inactive”.
On the % scale 0 is the no-effect control and ±100 the full control effect.
